# Laboratory results reported in PubChem BioAssay AID1508649 (National Center for Advancing Translational Sciences (NCATS), 2021).
# The whole screen tested about 43,000 compounds, of which about 830 (1.9%) were called active. Roughly 30% stayed inconclusive and do not appear here. The entries come from a sample that favours actives as a whole. Unmarked numbers belong to inactive results. How the source made its calls: active means clear falling dose curves in both reporters; inconclusive means both reporters move, but less clearly or upward; inactive means either reporter flat; the % is the NLuc reporter signal.
# Assay: Cell-based coincidence reporter assay to measure PMP22 gene transcription in S16 Pmp22-F2sN cells - Primary screen
# Conditions: S16 Pmp22-F2sN Schwann cells (luciferase reporters placed in the Pmp22 gene), FLuc/NLuc coincidence luminescence, 24 h; series mostly up to 57.5 µM; activity change, negative = inhibition: at the top concentration
# Excerpt: Assay Provider: Jim Inglese Ph.D. National Center for Advancing Translational Science, National Institutes of Health, Rockville, MD CMT is a heterogeneous group of neurological disorders that affect approximately 1 in 2,500 people. In particular, the most common form of CMT, CMT1A is genetically linked to the duplication of the PMP22 gene which leads to Schwann cell overexpression, thus manifesting itself as a typical case of dose-sensitive diseases. To identify small molecule compounds that can mediate the expression of PMP22 we developed a phenotypic assay screening strategy by utilizing genome editing techniques to construct Schwann cell lines containing novel reporter technology to monitor the transcriptional or translational regulation of PMP22. For high sensitivity we use a bioluminescent reporter system embedded in the 3' UTR of the PMP22 gene (S16(c9) Pmp22-F2sN) to identify compounds that inhibit gene expression. […] We can further discriminate the effect of all transcriptionally active molecules on PMP22 translation or stability with an assay that incorporates a short NLuc peptide (HiBiT) at the C-terminus of expressed PMP22 (S16(f8) PMP22-HiBiT) allowing alpha complementation and luminescence detection of membrane-associated PMP22 protein. These assays were screened against the NCATS Sytravon Library Collection. Miniaturization of these assays to 1536-well plate format for quantitative high throughput screening (qHTS) yielded rich data sets immediately from the qHTS assay (S16(c9) Pmp22-F2sN), when compared with data from a cell viability assay (Cell TiterGlo) to identify compounds that decreased the output signals through cellular toxicity to streamline the selection process of actives for subsequent characterization using the HiBiT assay (S16(f8) PMP22-HiBiT).
# Cell-based coincidence reporter assay to measure PMP22 gene transcription in S16 Pmp22-F2sN cells PROTOCOL TABLE (format as described by Inglese J, Shamu CE and Guy RK. 2007) SEQUENCE No. (e.g., 1, 2, 3, etc.); […] (e.g., Cells, Incubation, Reagent, etc.); VALUE and DESCRIPTION. 1. Cells. Add 500-1,000 cells in 4 uL in growth media (DMEM High Glucose, No Phenol Red media + 10% heat-inactivated FBS + 1% Pen/Strep supplemented media) per well into Greiner 1536-well white/solid bottom high base, TC-treated plates. 2. Compounds. Library compounds and controls added at 23nL per well, transferred by Pin Tool. 3. Incubation. Incubate plates at 37C, 5% CO2, 95% RH for 24 h. 4. Reagent. Add 3.5uL Nano-Glo Dual-Luciferase Reporter Assay System reagent 1: Lysis and FLuc reagent per well of Greiner 1536-well plates. 5. Incubation. Incubate plates at room temperature for 10 min., protect from light. 6. Detector. FLuc luminescence measured using CCD-based camera (Viewlux). 7. Reagent. Add 3.5uL Nano-Glo Dual-Luciferase Reporter Assay System reagent 2: Stop&Glo reagent per well of Greiner 1536-well plates. 8. Incubation. Incubate plates at room temperature for 10 min., protect from light. 9. Detector. NLuc luminescence measured using CCD-based camera (Viewlux). NOTES (numbers refer to Sequence numbers above; values are from representative experiments) 6. Luminescence Read #1 (FLuc): Clear filter; Exposure = 10 sec, Gain = High, Speed = Slow, Binning = 2X 9. Luminescence Read #2 (NLuc): Clear filter; Exposure = 1 sec, Gain = High, Speed = Slow, Binning = 2X REFERENCES: 1. Inglese J, Shamu CE and Guy RK, Reporting data from high throughput screening of small molecule libraries, Nature Chemical Biology, 2007, 3(8): 438-441. doi.org/10.1038/nchembio0807-438 2. Yasgar A, Shinn P, Jadhav A, Auld DS, Michael S, Zheng W, Austin CP, Inglese J and Simeonov A, Compound Management for Quantitative High-Throughput Screening. J. Assoc. Lab. Auto., 2008, 13: 79-89. doi: 10.1016/j.jala.2007.12.004
# On the % scale 0 is the no-effect control and ±100 the full control effect; potency means the concentration at half of the fitted maximal effect.
SMILES,"activity change, negative = inhibition",Potency
Cc1cc(C)cc(NC(=O)Cc2csc(C)n2)c1,-1.79%,
O=C(c1ccc2c(c1)N(Cc1ccccc1F)C(=O)c1ccccc1S2(=O)=O)N1CCOCC1,-4.6%,
CCCn1c2ccccc2c2cnn(CC(=O)NCC3CCN(Cc4ccc(C)cc4)CC3)c(=O)c21,,18.9 µM (active)
O=C(NCCCN1CCN(c2cccc(Cl)c2)CC1)c1nnc(Cc2ccc(F)cc2Cl)o1,,18.9 µM (active)
CC(=O)N1CCCc2cc(S(=O)(=O)N3CCCC(C(=O)N4CCN(c5cccc(Cl)c5)CC4)C3)ccc21 (configuration not stated),,10 µM (active)
COCC(C)NS(=O)(=O)c1ccc(N2CCCCS2(=O)=O)cc1 (configuration not stated),-17.4%,
COc1ccc(-c2nc(S(=O)(=O)c3ccccc3)c(N3CCCCC3)o2)cc1,-26.4%,
COc1cc(OC)c(NC(=O)c2nc(-c3ccncc3)no2)cc1Cl,-11.9%,
O=C(NCCc1ccccc1)c1ccc2c(c1)N(Cc1ccc(F)cc1)C(=O)c1ccccc1S2(=O)=O,-29%,
COc1ccc(-c2nn3c(=O)cc(CN4CCN(C(=O)c5ccc(OC)c(OC)c5)CC4)nc3s2)cc1,12.8%,
Cc1cccc(NC(=O)CN(c2ccc(C(C)C)cc2)S(=O)(=O)c2c(C)nn(C)c2C)c1C,-1.83%,
COc1ccc(OC)c(CNC(=O)Cn2nc(C)c3c(C)n(-c4ccccc4)nc3c2=O)c1,-3.25%,
CCCn1c2ccccc2c2cnn(CC(=O)N3CCCC(C(=O)OCC)C3)c(=O)c21 (configuration not stated),-19.6%,
COc1ccccc1-c1cc(C(F)(F)F)nc(S(=O)(=O)CCCC(=O)Nc2cc(C)ccc2O)n1,-12.6%,
Cc1nc2ccc(S(=O)(=O)NC(C(=O)NCc3ccccc3Cl)C(C)C)cc2s1 (configuration not stated),-9.19%,
CCOC(=O)c1ccc(NC2=CC(c3ccc(OCC)cc3)N(c3ccc(C(=O)OCC)cc3)C2=O)cc1 (configuration not stated),-0.625%,
CC1CCN(CCCNC(=O)CN2C(=O)CSc3ccc(S(=O)(=O)N4CCCCC4)cc32)CC1,-33%,
CCc1ccc(NC(=O)CN2CCSc3ccc(S(=O)(=O)N4CCCC4)cc32)cc1,,17 µM (active)
CCOC(=O)c1ccc(NC(=O)Cn2c(=O)n(-c3ccc(C)cc3)c(=O)c3c2cnn3C)cc1,3.69%,
Cc1cccc(NC(=O)Cn2cc(S(=O)(=O)Cc3ccccc3Cl)c3ccccc32)c1,-23.6%,
CC1=C(C(=O)OCc2ccc(C)cc2)C(c2c(Cl)cccc2Cl)CC(=O)N1 (configuration not stated),-9.76%,
Cc1ccccc1CSc1nc2c([nH]c3ccccc32)c(=O)n1C,-13.5%,
COC(=O)c1cc2occc2n1Cc1nc(-c2ccc(C)cc2)oc1C,-7.42%,
Cc1ccccc1NC(=O)CCOc1ccccc1,3.36%,

SMILES,"activity change, negative = inhibition",Potency
CCOC(=O)c1c(C)[nH]c(CCC(=O)NCCCN2CCN(c3cccc(Cl)c3)CC2)c1C,,17.9 µM (active)
O=C(CSc1nc(=O)n(Cc2cccnc2)c2c1CCC2)Nc1ccc(F)cc1F,-25.4%,
Cc1cc(C)cc(-n2c(SCC(=O)NCC3CCCO3)nc3c([nH]c4ccccc43)c2=O)c1 (configuration not stated),-19.2%,
Cc1ccc2nc(COc3ccc(NC(=O)COc4ccccc4F)cc3)cc(=O)n2c1,-12.1%,
CCOc1ccccc1NC(=O)Cn1nnc(C(=O)NCc2cccs2)c1N,,0.401 µM (active)
CCCN(CCC)CCCNC(=O)Cn1ncc2c3ccccc3n(Cc3ccccc3)c2c1=O,-19.1%,
COc1ccc(NC(=O)c2oc3ccc(S(=O)(=O)N4CCOCC4)cc3c2C)cc1,14.2%,
COc1ccc(N2CC(C(=O)NCCS(=O)(=O)N3CCN(c4ccccc4)CC3)CC2=O)cc1 (configuration not stated),5.34%,
COc1cccc(NC(=O)N(Cc2cn(C)c3ccccc23)C2CCCCCC2)c1,,10.6 µM (active)
Cc1ccc2oc(C(=O)Nc3ccc(S(=O)(=O)N4CCCCCC4)cc3)cc(=O)c2c1,-11%,
Cc1ccccc1CNC(=O)Cn1c(C)c2cnn(-c3ccccc3)c(=O)c2c1C,-12.3%,
O=C(Cn1nc(Cc2cccnc2)c2ccccc2c1=O)N1CCN(c2ccccc2F)CC1,-3.71%,
CCOC(=O)c1cc(OC(=O)c2ccccc2Cl)n(-c2ccccc2)n1,-11.1%,
Cc1cccc(C2CC(=O)Oc3c2c(=O)n(C)c2ccccc32)c1 (configuration not stated),-18.4%,
COc1cc(OC)cc(-c2nc3nc(C)c(CCC(=O)Nc4ccc(C)cc4)c(C)n3n2)c1,1.75%,
Cc1cccc(-n2c(SCC(N)=O)nc3c(oc4ccccc43)c2=O)c1,-13.6%,
O=C(NCc1ccccc1Cl)c1cccn1-c1nnc(N2CCCCC2)s1,-13.1%,
Cc1ccc(C2C=C(c3ccc(Cl)cc3)Nc3nc(NC(=O)CCC(=O)O)nn32)cc1 (configuration not stated),-1.58%,
CCOC(=O)c1c(NC(=O)c2cc(CC)on2)sc(C(C)=O)c1C,10.7%,
CCc1ccc(NC(=O)CSc2nc3c([nH]c4ccccc43)c(=O)n2-c2cccc(OC)c2)cc1,-1.32%,
CCC1CCCCN1CCCNC(=O)c1cc2c(Cl)nc3ccccc3c2s1 (configuration not stated),,17.8 µM (active)
CCOC(=O)c1ccc(NC(=O)C2CC(=O)NC(=Nc3ccc(C)c(C)c3)S2)cc1 (configuration not stated),-24.1%,
COc1ccccc1-c1cc2nc(C)c(CCC(=O)O)c(C)n2n1,27.9%,
